Laboratory results published in the supplement of paper PMC10338343.
± gives the standard deviation.

System: MILI (PIWIL2) piRISC loaded with L1MC piRNA (26 nt)
Experiment: pre-steady-state target cleavage rate (min^-1); guide: L1MC piRNA 5'p-UAACUAAAUACUAUGCAAGCUGUAGG; higher = faster piRNA-guided slicing of the target
Conditions: auxiliary factor: 500 nM mouse GTSF1
Procedure, shortened: (§1)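 The method was Cleave-'n-Seq, in which uncleaved targets from a transcribed, DNA-blocked target RNA library were sequenced after exposure to active affinity-purified piRISC carrying one synthetic guide, with or without GTSF1 partner protein. Reactions contained 0.1 nM library, 1 nM piRISC and, where present, 500 nM GTSF1 in HEPES–potassium acetate buffer at 33 °C for 0–8 or 0–960 min. Reads were normalised to depth and to weakly complementary targets, three trials were pooled, and k3 was capped at 0.0001 min^-1. The pre-steady-state cleavage rate came from a burst-and-steady-state fit.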

Row | Sequence | pre-steady-state target cleavage rate
1 | UCCUGGAACAGCUUGCAUAGUAAUUUGUUA | 0.0687 ± 0.013
2 | UCCUGGAACAGCUUGCAUAGUAUUUAUUUA | 0.113 ± 0.026
3 | UCCUGGAACAGCUUCCAUAGUAUUUAGUAA | 0.0767 ± 0.03
4 | UCCUCCUACAGCUUGCAUAGUAUUAUGAAA | 0.115 ± 0.029
5 | UCCUCCUACAGCUUGCAUAGAAUUUAGAUA | 0.0558 ± 0.014
6 | UCCUCCUACAGCUAGCAUAGUAUUUAGAAA | 0.113 ± 0.021
7 | UCCUCCUUCAGCUUGCAUAGUAUUUACUUA | 0.132 ± 0.023
8 | UCCUGGAUGAGCUUGCAUAGUAUUUAGAUUA | 0.165 ± 0.048
9 | UCCUGGAUCAGCUUGCAUAGUAAUUAGAUA | 0.0994 ± 0.025
10 | UCCUCCUACAGGAUGCAUAGUAUUUACAAA | 0.0521 ± 0.011
11 | UCCUGGAUCAGCUUGCAUAGUUUUUAGUAA | 0.0337 ± 0.0089
12 | UCCUGCUACAGCUUGCAUAGUAAUUAGUAA | 0.133 ± 0.025
13 | UCCUGGAUGUGCUUGCAUAAUAUUUAGUUA | 0.158 ± 0.018
14 | UCCUCCUACAGCUUGCAUAGAUUUUAGUAA | 0.0588 ± 0.015
15 | UCCUGCUACAGCUUGCAUAGUAUAAUGAAA | 0.0499 ± 0.018
16 | UCCUGCUACAGCUUGCAUAGUAUAUAGUAA | 0.0474 ± 0.018
17 | UCCUCCUUCAGCUUGCAUAGUAUUUAGAAA | 0.119 ± 0.021
18 | UCCUGGAUGUCCUUGCAUAGUAUUUAAUUA | 0.0833 ± 0.017
19 | UCCUGGAUCAGCUUGCAUAGUAAUUAGAAA | 0.0807 ± 0.02
20 | UCCUGCUACAGCUUGCAUAGUAUUUACAAA | 0.153 ± 0.039

Row | Sequence | pre-steady-state target cleavage rate
21 | UCCUCCUACAGCUUGCAUAGUAUGUUAGUUA | 0.126 ± 0.022
22 | UCCUCCUACAGCUUGCAUAGUAUUUAGUGUA | 0.158 ± 0.027
23 | UCCUGCUACAGCUUCCAUAGUAUUUAGUUA | 0.0846 ± 0.028
24 | UCCUGGAAGUCCUUGCAUAGUAUUUAGUAA | 0.122 ± 0.021
25 | UCCUGCUACAGCAUGCAUAGAAUUUAGUUA | 0.0922 ± 0.021
26 | UCCUCCUACAGCUUGCAUAGUUAAUAGAAA | 0.00946 ± 0.0043
27 | UCCUCCUACACCUUGCAUAGUUUUUAGUUA | 0.0414 ± 0.012
28 | UCCUCCUACAGCUUGCAAAGUAUUUUGUUA | 0.0808 ± 0.011
29 | UCCUGCUACAGCUUGCAUAGUAAUUAGAAA | 0.0259 ± 0.0091
30 | UCCUGCUACAGCUUGCAUACUAUUUAGAAA | 0.0482 ± 0.015
31 | UCCUCCUACAGCUUGCAUAGUAUAAUGUAA | 0.046 ± 0.014
32 | UCCUGGUAGUGCUUGCAUAGUAUUUAGAAA | 0.0343 ± 0.013
33 | UCCUGCUACAGCUUGCAUUGUAUUUACAAA | 0.0245 ± 0.01
34 | UCCUCCUACAGCUUCCAUAGUAUUUAGUAA | 0.0254 ± 0.011
35 | UCCUGGAACAGCUUGGAUAGUAUUUAGAAA | 0.0385 ± 0.012
36 | UCCUGCUACAGCUUGCAUAGAAUUUAGUUA | 0.0612 ± 0.014
37 | UCCUGCUACAGCUUGCUUAGUAUUUAGAUA | 0.0729 ± 0.015
38 | UCCUCCUACAGCUUGCAUAGUAAUUAGAAA | 0.127 ± 0.032
39 | UCCUGGUACAGCUUGCAUAGUAUUUUGAUA | 0.0966 ± 0.025
40 | UCCUGGAUGUGCAAGCAUAGUAUUUAGAAA | 0.0135 ± 0.0052

System: EfPiwi piRISC loaded with L1MC piRNA (26 nt)
Experiment: pre-steady-state target cleavage rate (min^-1); auxiliary factor: 500 nM Ephydatia muelleri Gtsf1; guide: L1MC piRNA 5'p-UAACUAAAUACUAUGCAAGCUGUAGG; MIWI and MILI are mouse PIWI proteins and EfPiwi is from a freshwater sponge; tags in brackets are library labels; higher = faster piRNA-guided slicing of the target
Conditions: not given
Procedure, shortened: as §1

Row | Sequence | pre-steady-state target cleavage rate
41 | UCCUGGAACAGCUUGCAUAGUAAUUUGUUA | 0.0032 ± 0.002
42 | UCCUGGAACAGCUUGCAUAGUAUUUAUUUA | 0.00534 ± 0.0034
43 | UCCUGGAACAGCUUCCAUAGUAUUUAGUAA | 0.00376 ± 0.0014
44 | UCCUCCUACAGCUUGCAUAGUAUUAUGAAA | 0.00358 ± 0.0025
45 | UCCUCCUACAGCUUGCAUAGAAUUUAGAUA | 0.00317 ± 0.0015
46 | UCCUCCUACAGCUAGCAUAGUAUUUAGAAA | 0.00378 ± 0.0016
47 | UCCUCCUUCAGCUUGCAUAGUAUUUACUUA | 0.00514 ± 0.0032
48 | UCCUGGAUGAGCUUGCAUAGUAUUUAGAUUA | 0.00336 ± 0.002
49 | UCCUGGAUCAGCUUGCAUAGUAAUUAGAUA | 0.00275 ± 0.0021
50 | UCCUCCUACAGGAUGCAUAGUAUUUACAAA | 0.0028 ± 0.0027
51 | UCCUGGAUCAGCUUGCAUAGUUUUUAGUAA | 0.00477 ± 0.0025
52 | UCCUGCUACAGCUUGCAUAGUAAUUAGUAA | 0.00441 ± 0.0018
53 | UCCUGGAUGUGCUUGCAUAAUAUUUAGUUA | 0.00327 ± 0.0027
54 | UCCUCCUACAGCUUGCAUAGAUUUUAGUAA | 0.00392 ± 0.0025
55 | UCCUGCUACAGCUUGCAUAGUAUAAUGAAA | 0.00473 ± 0.0032
56 | UCCUGCUACAGCUUGCAUAGUAUAUAGUAA | 0.00354 ± 0.0018
57 | UCCUCCUUCAGCUUGCAUAGUAUUUAGAAA | 0.00603 ± 0.0031
58 | UCCUGGAUGUCCUUGCAUAGUAUUUAAUUA | 0.00439 ± 0.003
59 | UCCUGGAUCAGCUUGCAUAGUAAUUAGAAA | 0.00582 ± 0.0028
60 | UCCUGCUACAGCUUGCAUAGUAUUUACAAA | 0.00255 ± 0.0022

Row | Sequence | pre-steady-state target cleavage rate
61 | UCCUCCUACAGCUUGCAUAGUAUGUUAGUUA | 0.00459 ± 0.0021
62 | UCCUCCUACAGCUUGCAUAGUAUUUAGUGUA | 0.00735 ± 0.0033
63 | UCCUGCUACAGCUUCCAUAGUAUUUAGUUA | 0.00342 ± 0.0012
64 | UCCUGGAAGUCCUUGCAUAGUAUUUAGUAA | 0.00346 ± 0.0028
65 | UCCUGCUACAGCAUGCAUAGAAUUUAGUUA | 0.00243 ± 0.002
66 | UCCUCCUACAGCUUGCAUAGUUAAUAGAAA | 0.00366 ± 0.0031
67 | UCCUCCUACACCUUGCAUAGUUUUUAGUUA | 0.00443 ± 0.002
68 | UCCUCCUACAGCUUGCAAAGUAUUUUGUUA | 0.00453 ± 0.0028
69 | UCCUGCUACAGCUUGCAUAGUAAUUAGAAA | 0.00362 ± 0.0016
70 | UCCUGCUACAGCUUGCAUACUAUUUAGAAA | 0.00298 ± 0.0021
71 | UCCUCCUACAGCUUGCAUAGUAUAAUGUAA | 0.00413 ± 0.0027
72 | UCCUGGUAGUGCUUGCAUAGUAUUUAGAAA | 0.00197 ± 0.0017
73 | UCCUGCUACAGCUUGCAUUGUAUUUACAAA | 0.00313 ± 0.0028
74 | UCCUCCUACAGCUUCCAUAGUAUUUAGUAA | 0.0037 ± 0.0018
75 | UCCUGGAACAGCUUGGAUAGUAUUUAGAAA | 0.00373 ± 0.0019
76 | UCCUGCUACAGCUUGCAUAGAAUUUAGUUA | 0.00582 ± 0.0022
77 | UCCUGCUACAGCUUGCUUAGUAUUUAGAUA | 0.00495 ± 0.0028
78 | UCCUCCUACAGCUUGCAUAGUAAUUAGAAA | 0.00474 ± 0.0026
79 | UCCUGGUACAGCUUGCAUAGUAUUUUGAUA | 0.00381 ± 0.0026
80 | UCCUGGAUGUGCAAGCAUAGUAUUUAGAAA | 0.00423 ± 0.0039
